Results published in paper PMC11062922 (Nature Chemical Biology, 2023).

What was measured:
Parameters in all cases: species or system human, MV4-11 + K-562 + COLO205 + SK-N-BE2 + OVCAR-8
AMPK-alpha2 = conditions: compound concentrations: 100 nM and 1000 nM (sheet 'Samples')
CIT = conditions: compound concentrations: 100 nM and 1000 nM (sheet 'Samples')
CLK1 = conditions: compound concentrations: 100 nM and 1000 nM (sheet 'Samples')
CLK2 = conditions: compound concentrations: 100 nM and 1000 nM (sheet 'Samples')
CSNK2A1 = conditions: read-out: Kinobeads Data; compound concentrations: 100 nM and 1000 nM (sheet 'Samples'); n = 1
CSNK2A2 = conditions: read-out: Kinobeads Data; compound concentrations: 100 nM and 1000 nM (sheet 'Samples'); n = 1
DYRK1A = conditions: compound concentrations: 100 nM and 1000 nM (sheet 'Samples')
DYRK1B = conditions: compound concentrations: 100 nM and 1000 nM (sheet 'Samples')
EPHB1 = conditions: compound concentrations: 100 nM and 1000 nM (sheet 'Samples')
[1] = system: JAK2(JH1domain-catalytic); conditions: compound concentrations: 100 nM and 1000 nM (sheet 'Samples')
LCK = conditions: compound concentrations: 100 nM and 1000 nM (sheet 'Samples')
MEK5 = conditions: compound concentrations: 100 nM and 1000 nM (sheet 'Samples')
MERTK = conditions: compound concentrations: 100 nM and 1000 nM (sheet 'Samples')
MLK3 = conditions: compound concentrations: 100 nM and 1000 nM (sheet 'Samples')
NEK2 = conditions: compound concentrations: 100 nM and 1000 nM (sheet 'Samples')
SLK = conditions: compound concentrations: 100 nM and 1000 nM (sheet 'Samples')
STK16 = conditions: compound concentrations: 100 nM and 1000 nM (sheet 'Samples')
SYK = conditions: compound concentrations: 100 nM and 1000 nM (sheet 'Samples')
TBK1 = conditions: compound concentrations: 100 nM and 1000 nM (sheet 'Samples')
[2] = system: TYK2(JH2domain-pseudokinase); conditions: compound concentrations: 100 nM and 1000 nM (sheet 'Samples')
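Note: kinobeads ε competition pulldown from cell lysate, compound preincubated 45 min at 4 °C, bound kinases quantified by LC–MS/MS relative to DMSO control.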

Structure (SMILES): COc1cc(Nc2ncc3c(C)nc(-c4cc5ccccc5[nH]4)n3n2)cc(OC)c1OC [GW869516X]
- Kinobeads Data (AMPK-alpha2): no target
- Kinobeads Data (CIT): no target
- Kinobeads Data (CLK1): no target
- Kinobeads Data (CLK2): no target
- potency estimated from few doses (CSNK2A1): 78 nM
- potency estimated from few doses (CSNK2A2): 56 nM
- Kinobeads Data (DYRK1A): no target
- Kinobeads Data (DYRK1B): no target
- Kinobeads Data (EPHB1): no target
- Kinobeads Data [1]: no target
- Kinobeads Data (LCK): no target
- Kinobeads Data (MEK5): no target
- Kinobeads Data (MERTK): no target
- Kinobeads Data (MLK3): no target
- Kinobeads Data (NEK2): no target
- Kinobeads Data (SLK): no target
- Kinobeads Data (STK16): no target
- Kinobeads Data (SYK): no target
- Kinobeads Data (TBK1): no target
- Kinobeads Data [2]: no target
